Among the data in PubChem BioAssay (EPA / NIEHS) are outcome and AC50 values, retold here.

One may read the AC50 as the concentration giving half of the maximal activity seen.

Structures are written as SMILES. Some compounds were tested as several samples or in several runs, with calls that do not always agree. Calls of active or inactive are those of the source. How the source made its calls: active means hit-call score of the fitted dose curve at least 0.9, where 1 is the maximum; inactive means score below 0.9.

This experiment in a line: ATG_FoxO_CIS: Attagene CIS-FACTORIAL HepG2 Assay for human Forkhead box O (FoxO) (AID 2282943). To be noted: HepG2 Attagene cis-reporter, FoxO element, mRNA; actives raise or lower the signal. The procedure: ATG_CIS is a cell-based, multiplexed-readout assay that uses HepG2, a human liver cell line, with measurements taken at 24 hours after chemical dosing in a 24-well plate.ATG_FoxO_CIS is one of 52 assay component(s) measured or calculated from the ATG_CIS assay. It is designed to make measurements of mRNA induction, a form of inducible reporter, as detected with fluorescence intensity signals by Reverse transcription polymerase chain reaction (RT-PCR) and Capillary electrophoresis technology.Data from the assay component ATG_FoxO_CIS was analyzed into 1 assay endpoint. This assay endpoint, ATG_FoxO_CIS, was analyzed with bidirectional fitting relative to DMSO as the negative control and baseline of activity. Using a type of inducible reporter, measures of mRNA for gain or loss-of-signal activity can be used to understand the reporter gene at the transcription factor-level as they relate to the gene FOXO1 and FOXO3. Furthermore, this assay endpoint can be referred to as a primary readout, because this assay has produced multiple assay endpoints where this one serves a reporter gene function. To generalize the intended target to other relatable targets, this assay endpoint is annotated to the dna binding intended target family, where the subfamily is forkhead box protein.
Human liver HepG2 cells are transiently transfected with multiple reporter transcription units (MRTUs) in 6-well plates using FuGene 6 reagent (Roche; 3 ml FuGene/1 mg DNA). The MRTU constructs are regulated by a cis-regulating element (promoter). […] A major difference between the CIS and TRANS system is that in CIS activities of endogenous TFs are measured, whereas the TRANS assay evaluates changes in activities of exogenous, chimeric NR-Gal4 proteins. […] At the end of 24 hour incubation, total RNA was isolated using TriZol reagent (Invitrogen). The isolated RNA is then reverse-transcribed using oligo(dT) primer and Mo-MLV reverse transcriptase (Invitrogen) with DNAse I (Ambion) treatment for 30 min. The one-tenth of the produced cDNA was amplified by PCR using Taq DNA polymerase (Invitrogen) and two reporter sequence-specific primers. The PCR products were fluorescently labeled by primer extension with 6-arboxyfluorescein (6-FAM) 5'-labeled reporter sequence-specific primer (2 min at 95 C, 20 s at 68 C and 10 min at 72 C) and these products were digested with 5U of HpaI (New England Biolabs) for 2h at 37 C. The fragments were purified using Qiaquick PCR columns (Qiagen), analyzed on an ABI 3130xL genetic analyzer (Applied Biosystems) with peak positions identified by using a set of X-rhodamine (ROX)-labeled MapMarker1000 molecular weight standards (BioVentures). The raw capillary electrophoresis data was processed using Attagraph software (Attagene).
For `CNC(=O)ON=CC(C)(C)SC`, the molecule was classed as inactive.
Still for that read-out and setting: as for `CC(C)Oc1cc(-n2nc(C(C)(C)C)oc2=O)c(Cl)cc1Cl`, the entry is “inactive”.
`C=CCC1=C(C)C(OC(=O)C2C(C=C(C)C)C2(C)C)CC1=O` (stereo not given): the call was inactive and the AC50 is 152 µM (active).
With `CC1=C(C(=O)Nc2ccccc2)SCCO1`, the result was inactive.
On the same count and under the same terms, next, `CCOC(=O)C(Cl)Cc1cc(-n2nc(C)n(C(F)F)c2=O)c(F)cc1Cl` (stereo not given): “inactive”; `COc1ccc(C(c2ccc(OC)cc2)C(Cl)(Cl)Cl)cc1`: “inactive”; `CCOP(=S)(OCC)SCn1c(=O)oc2cc(Cl)ccc21`: “inactive”.
Still for that read-out and setting: next, `CCOc1cc(Oc2ccc(C(F)(F)F)cc2Cl)ccc1[N+](=O)[O-]`: “inactive”.
As to `O=C(Nc1ccccc1)Nc1ccnc(Cl)c1`, the half-maximal activity concentration (AC50) was 13 µM (active).
`COC(=O)C(C)Oc1ccc(Oc2ccc(Cl)cc2Cl)cc1` (stereo not given): the outcome was inactive.
On the same count and under the same terms, as for `COP(=S)(OC)Oc1nc(Cl)c(Cl)cc1Cl`, the entry is “inactive”; as for `Cc1cc(Cl)ccc1OCC(=O)O`, “inactive”.
Consider `CCCCOC(=O)c1ccccc1C(=O)OCCCC`, for which the molecule was classed as inactive.
Regarding `CCON=C(CC)C1=C(O)CC(c2c(C)cc(C)cc2C)CC1=O` (stereo not given), the call was inactive.
Regarding `CCCCNC(=O)OCC#CI`, the molecule was classed as inactive and the AC50 is 26.4 µM (active).
For the molecule `CO/C=C(/C(=O)OC)c1ccccc1Oc1cc(Oc2ccccc2C#N)ncn1`, the molecule was classed as inactive.
For `CCOC(=O)CC(SP(=S)(OC)OC)C(=O)OCC` (stereo not given), the result was inactive.
Turning to `COP(N)(=O)SC` (stereo not given), the molecule was called inactive.
For `CC(C)C1(C)N=C(c2nc3ccccc3cc2C(=O)O)NC1=O` (stereo not given), the result was inactive.
In the case of `N#CC(CCc1ccc(Cl)cc1)(Cn1cncn1)c1ccccc1` (stereo not given), the result was inactive.
The same measure, in the same setting: as for `C#CCOS(=O)OC1CCCCC1Oc1ccc(C(C)(C)C)cc1` (stereo not given), the entry is “inactive”; as for `COC(=O)C=C(C)OP(=O)(OC)OC`, “inactive”.
Turning to `Cc1ccc(-c2c(Cl)nc(C#N)n2S(=O)(=O)N(C)C)cc1`, the outcome was inactive.
For `CCCCC(CC)COC(=O)c1ccccc1C(=O)OCC(CC)CCCC` (stereo not given), the molecule was called inactive.
For the molecule `OC(c1ccc(Cl)cc1)(c1cncnc1)c1ccccc1Cl` (stereo not given), the result was inactive.
For `CS/C(C)=N/OC(=O)N(C)SN(C)C(=O)O/N=C(\C)SC`, the molecule was called inactive.
With `COc1nc(C)nc(NC(=O)NS(=O)(=O)c2ccccc2CCC(F)(F)F)n1`, the molecule was called inactive.
Same read-out and setting: next, `CON(C)C(=O)Nc1ccc(Cl)c(Cl)c1`: “inactive”; `CCNc1nc(Cl)nc(NC(C)C)n1`: “inactive”; `CCCCNC(=O)n1c(NC(=O)OC)nc2ccccc21`: “inactive”.
`COc1nc(NC(C)C)nc(NC(C)C)n1`: the molecule was classed as inactive.
For `CC(Oc1ccc(Cl)cc1Cl)C(=O)O` (stereo not given), the result was inactive.
For `CCCN(CCC)c1c([N+](=O)[O-])cc(S(N)(=O)=O)cc1[N+](=O)[O-]`, the result was inactive.
The same measure, in the same setting: as for `CCc1nn(C)c(C(=O)NCc2ccc(C(C)(C)C)cc2)c1Cl`, the entry is “inactive”; as for `CC1COC(Cn2cncn2)(c2ccc(Oc3ccc(Cl)cc3)cc2Cl)O1` (stereo not given), “inactive”; as for `CNC(=S)S`, “inactive”.
Take `N#Cc1nn(-c2c(Cl)cc(C(F)(F)F)cc2Cl)c(N)c1S(=O)C(F)(F)F` (stereo not given): the molecule was called inactive.
Take `CCCC1COC(Cn2cncn2)(c2ccc(Cl)cc2Cl)O1` (stereo not given): the molecule was called inactive.
